SMILES strings stand for the structures. Where “and” joins values, the source holds several entries; their conditions need not be identical. Equal entries are not always repeated. A number with no mark means an inactive call. Results filed as inconclusive are left out. Calls of active or inactive are those of the source. Unless noted, the call rests on the fitted dose curve; in most records, active means well fitted curve in the direction sought with a large enough effect in the repeat runs; inconclusive means weak or mixed curves; inactive means no such curve, though single readings can be large; an effect the other way counts as inactive or inconclusive.

Experimental findings from PubChem BioAssay (Tox21) are described below.

Test [1] can be described thus: qHTS assay to identify small molecule HDAC inhibitors (AID 1259364). Further: nearly all actives have a fitted effect of over 45% in size. Further: potency means the concentration at half of the fitted maximal effect. The gist of the method:
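Homogeneous cell-based luminescent assay of endogenous class I/II HDAC activity; HCT-116 cells, 2 h compound exposure, 30 min HDAC-Glo development at RT.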

A short description of test [2]: qHTS assay to identify small molecule HDAC inhibitors - cell viability counter screen (AID 1259365). Further: nearly all actives have a fitted effect of over 50% in size. Further: potency means the concentration at half of the fitted maximal effect. The gist of the method:
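HCT-116 wild-type, overnight attachment; 2hr drug exposure, 37C; CellTiter-Glo luminescent ATP readout after 30min RT.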

Test [3] can be described thus: qHTS assay to identify small molecule agonists of the sonic hedgehog signaling (Shh) pathway - cell viability counter screen (AID 1259366). Further: nearly all actives have a fitted effect of over 50% in size. Further: potency means the concentration at half of the fitted maximal effect. The essentials:
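Compounds in DMSO were pin-transferred onto 3T3 Gli1-Luc cells that had settled 4hr; plates then stood 24hr at 37C and 5% CO2. One hour before the end, CellTiter-Fluor was added and fluorescence recorded.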

A short description of test [4]: qHTS assay to identify small molecule antagonists of the sonic hedgehog signaling (Shh) pathway - cell viability counter screen (AID 1259367). Further: nearly all actives have a fitted effect of over 55% in size. Further: potency means the concentration at half of the fitted maximal effect. The gist of the method:
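Seed 3T3 Gli1-Luc cells at 2,000 per well; incubate 4 hr; add compound in DMSO, then conditioned medium; incubate at 37C with 5% CO2; add CellTiter-Fluor after 23 hr; read fluorescence 1 hr later.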

Test [5] can be described thus: qHTS assay to identify small molecule agonists of the sonic hedgehog signaling (Shh) pathway (AID 1259368; calls by dose curve;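 further: NIH/3T3-derived 3T3Gli1-Luc cells carrying a stable Gli1-driven firefly luciferase reporter; series mostly up to about 92 µM; nearly all actives have a fitted effect of over 15% in size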). The essentials:
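Steps: seed 3T3 Gli1-Luc cells, incubate 4 hr at 37 C, pin-transfer compounds in DMSO alongside a positive control, incubate 24 hr, add luciferase detection reagent, wait 30 min at room temperature, read luminescence.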

A short description of test [6]: qHTS assay to identify small molecule antagonists of the sonic hedgehog signaling (Shh) pathway (AID 1259369; calls by dose curve; further: nearly all actives have a fitted effect of over 45% in size; further: potency means the concentration at half of the fitted maximal effect). The essentials:
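Inhibition of Shh signalling is measured as reduced Gli1-response-element firefly luciferase output in an NIH/3T3-derived stable reporter clone stimulated with conditioned medium for 24hr.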

Test [7] can be described thus: qHTS assay to identify small molecule agonists of the androgen receptor (AR) signaling pathway in the presence of an antagonist - cell viability counter screen (AID 1259379). Further: nearly all actives have a fitted effect of over 25% in size. Further: potency means the concentration at half of the fitted maximal effect. The essentials:
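Fluorescence from CellTiter-Fluor, added after 15 hr and read 1 hr later, gave cell viability. Cells were MDA-kb2 exposed to compounds (15 concentrations) in the presence of 3.0uM nilutamide at 37C, 0% CO2.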

The nature of test [8]: qHTS assay to identify small molecule agonists of the estrogen receptor beta (ER-beta) signaling pathway - cell viability counter screen (AID 1259380). Further: nearly all actives have a fitted effect of over 30% in size. Further: potency means the concentration at half of the fitted maximal effect. The essentials: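 Same-well viability counter screen. Cells: ER-beta-UAS-bla HEK293T, plated 6 hr before compound, in 2% charcoal-stripped FBS. Compound exposure 16 hr, 37C; viability by CellTiter-Glo luminescence after 30 min at room temperature.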

A short description of test [9]: qHTS assay to identify small molecule antagonists of the estrogen receptor beta (ER-beta) signaling pathway - cell viability counter screen (AID 1259382). Further: nearly all actives have a fitted effect of over 55% in size. Further: potency means the concentration at half of the fitted maximal effect. The essentials:
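Following a 6 hr plating period, HEK293T cells carrying a UAS-driven beta-lactamase reporter under ER-beta control received compounds and 1nM E2 (final). After 16 hr at 37C and 2 hr substrate loading, CellTiter-Glo luminescence indicated viability.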

Test [10] in a line: qHTS assay to identify small molecule agonists or antagonists of the thyroid stimulating hormone receptor (TSHR) signaling pathway - wild type cell line counter screen (AID 1259384; calls by dose curve). The gist of the method: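 Wild-type Hek293 cells, 800/well, 18 h at 37C, then compound with Ro20-1724 for 30 min RT. cAMP by HTRF (cAMP-d2/anti-cAMP cryptate), 1 h RT, fluorescence read. 15 concentrations, triplicates.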

The target in test [11] is Thyrotropin receptor (Homo sapiens) (UniProt P16473). Description: qHTS assay to identify small molecule antagonists of the thyroid stimulating hormone receptor (TSHR) signaling pathway (AID 1259385; calls by dose curve; further: nearly all actives have a fitted effect of over 20% in size). The essentials: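 TSHR-HEK293 cells (800/well) plated 18 h, then compounds with Ro20-1724 and TSH at 1.5 ng/mL final, 30 min at room temperature. cAMP quantified by HTRF (cAMP-d2/anti-cAMP-cryptate, 1 h); 15 concentrations in triplicate.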

Test [12] is described as follows: qHTS assay to identify small molecule antagonists of the androgen receptor (AR) signaling pathway using the MDA cell line in the presence of 0.5 nM R1881 - cell viability counter screen (AID 1259242). Further: nearly all actives have a fitted effect of over 45% in size. The essentials: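 Cytotoxicity toward MDA-kb2 cells is measured by CellTiter-Fluor live-cell protease fluorescence after 16 hr compound exposure at 37C in the presence of 0.5 nM R1881 stimulator.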

Test [13] addresses Estrogen receptor beta (Homo sapiens) (UniProt Q92731). Briefly: qHTS assay to identify small molecule agonists of the estrogen receptor beta (ER-beta) signaling pathway (AID 1259377; active means well fitted activation curve with a large enough effect in the signal ratio in the repeat runs, not every such curve was filed as active; the % refers to the signal ratio). The essentials:
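qHTS in ER-beta-UAS-bla HEK293T cells: 6 hr settling, then 16 hr compound at 37C, then LiveBLAzer substrate 2 h at RT before fluorescence reading.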

Test [14] shares this target. Briefly: qHTS assay to identify small molecule antagonists of the estrogen receptor beta (ER-beta) signaling pathway (AID 1259378; active means well fitted inhibition curve with a large enough effect in the signal ratio in the repeat runs, not every such curve was filed as active; the % refers to the signal ratio; further: potency means the concentration at half of the fitted maximal effect). The gist of the method: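 ER-beta-UAS-bla HEK293T cells in 2% charcoal-stripped FBS medium treated with compound plus 1nM final 17-beta-estradiol for 16 hr at 37C. Beta-lactamase reporter read by FRET substrate fluorescence after 2 hours at room temperature.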

Test [15] addresses Estrogen receptor (Homo sapiens) (UniProt P03372). Briefly: qHTS assay to identify small molecule agonists of the estrogen receptor alpha (ER-alpha) signaling pathway in the presence of an antagonist (AID 1259383; calls by dose curve; further: top concentration of the series differs between compounds; nearly all actives have a fitted effect of over 15% in size). The essentials:
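Cells are hormone-deprived for 5 days (charcoal-stripped FBS, no phenol red), plated for 24hr, spiked with 10.0nM ICI-182,780, then dosed at 15 concentrations. After 22hr at 37C, ONE-Glo luminescence reports ERE-luciferase activity.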

The target is the same in test [16]. Briefly: qHTS assay to identify small molecule antagonists of the estrogen receptor alpha (ER-alpha) signaling pathway using the BG1 cell line in the presence of 0.1 nM 17-beta-estradiol (AID 1259244). Further: nearly all actives have a fitted effect of over 50% in size. The gist of the method: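 After 5 days in hormone-depleted medium (charcoal-stripped serum, no phenol red), VM7Luc4E2 cells were seeded, incubated 24 h, then co-treated with compound and 0.1 nM (final) estradiol for 22 h before luminescence detection.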

Test [17] addresses Androgen receptor (Homo sapiens) (UniProt P10275). Description: qHTS assay to identify small molecule agonists of the androgen receptor (AR) signaling pathway in the presence of an antagonist (AID 1259381; calls by dose curve; further: nearly all actives have a fitted effect of over 15% in size). The essentials: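 Cells are MDA-kb2 (human breast carcinoma, MMTV-luc, AR/GR responsive). Nilutamide is present at 3.0uM final throughout; compounds are added at 15 concentrations and incubated 16hr at 37C before ONE-Glo luminescence detection.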

Test [18] in a line: qHTS assay to identify small molecule phospholipidosis (PLD) inducers (AID 1259344; active means well fitted curve in the direction sought with a large enough effect; an effect the other way counts as inactive or inconclusive). The gist of the method:
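Quantitative HTS in HepG2: compound plus LipidTOX Red dye for 24 h, paraformaldehyde fixation with Hoechst 33342, widefield high-content imaging; amiodarone as positive and DMSO as negative control.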

Test [19] concerns the target Androgen receptor (Homo sapiens) (UniProt P10275). Briefly: qHTS assay to identify small molecule antagonists of the androgen receptor (AR) signaling pathway using the MDA cell line in the presence of 0.5 nM R1881 (AID 1259243). Further: potency means the concentration at half of the fitted maximal effect; nearly all actives have a fitted effect of over 50% in size. The gist of the method: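 Steps: seed MDA-kb2 cells, incubate 5 hr at 37C; pin-transfer compounds in DMSO; add R1881 to 0.5 nM final; incubate 16 hr; add ONE-Glo, wait 30 min at room temperature; read luminescence.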

Chain of Estrogen receptor (Homo sapiens) (P03372 whole entry, looked up): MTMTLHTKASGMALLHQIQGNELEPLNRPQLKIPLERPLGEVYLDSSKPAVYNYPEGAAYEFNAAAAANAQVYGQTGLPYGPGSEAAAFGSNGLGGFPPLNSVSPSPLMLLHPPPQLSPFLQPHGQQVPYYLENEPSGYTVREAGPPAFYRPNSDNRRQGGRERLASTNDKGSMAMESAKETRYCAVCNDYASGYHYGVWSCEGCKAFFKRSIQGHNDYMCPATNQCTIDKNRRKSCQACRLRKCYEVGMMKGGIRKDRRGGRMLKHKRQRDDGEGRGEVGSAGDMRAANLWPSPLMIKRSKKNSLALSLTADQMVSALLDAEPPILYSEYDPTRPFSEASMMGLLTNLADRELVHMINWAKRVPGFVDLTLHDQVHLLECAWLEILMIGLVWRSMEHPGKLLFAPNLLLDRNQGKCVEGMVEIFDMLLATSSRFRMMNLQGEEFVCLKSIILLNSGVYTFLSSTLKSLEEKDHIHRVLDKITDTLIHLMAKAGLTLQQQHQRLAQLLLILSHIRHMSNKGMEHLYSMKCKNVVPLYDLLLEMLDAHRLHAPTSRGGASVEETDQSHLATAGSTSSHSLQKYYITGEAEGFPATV
Chain of Androgen receptor (Homo sapiens) (P10275 whole entry, looked up): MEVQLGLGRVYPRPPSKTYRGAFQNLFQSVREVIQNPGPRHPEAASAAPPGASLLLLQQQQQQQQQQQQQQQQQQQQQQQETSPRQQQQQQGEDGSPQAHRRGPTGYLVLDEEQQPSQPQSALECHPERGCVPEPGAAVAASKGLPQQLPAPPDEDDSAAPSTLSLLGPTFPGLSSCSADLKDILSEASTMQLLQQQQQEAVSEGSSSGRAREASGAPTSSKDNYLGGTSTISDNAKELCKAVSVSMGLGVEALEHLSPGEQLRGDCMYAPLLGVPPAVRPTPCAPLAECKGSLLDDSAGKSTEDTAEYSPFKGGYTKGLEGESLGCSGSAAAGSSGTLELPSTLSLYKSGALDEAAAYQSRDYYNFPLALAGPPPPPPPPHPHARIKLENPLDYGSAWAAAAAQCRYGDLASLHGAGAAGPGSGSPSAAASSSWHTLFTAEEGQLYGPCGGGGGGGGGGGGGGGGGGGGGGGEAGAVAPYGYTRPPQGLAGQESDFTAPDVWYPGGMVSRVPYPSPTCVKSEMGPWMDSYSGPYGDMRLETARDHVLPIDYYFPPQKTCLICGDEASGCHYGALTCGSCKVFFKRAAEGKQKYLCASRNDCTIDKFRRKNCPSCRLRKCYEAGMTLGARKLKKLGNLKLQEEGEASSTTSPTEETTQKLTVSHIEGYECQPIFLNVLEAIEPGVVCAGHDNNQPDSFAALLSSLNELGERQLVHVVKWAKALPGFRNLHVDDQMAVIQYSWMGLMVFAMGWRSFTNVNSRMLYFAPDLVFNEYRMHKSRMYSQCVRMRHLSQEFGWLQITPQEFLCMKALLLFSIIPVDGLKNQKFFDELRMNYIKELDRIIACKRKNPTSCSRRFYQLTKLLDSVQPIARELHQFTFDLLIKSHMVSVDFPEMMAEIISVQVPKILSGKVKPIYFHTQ
Chain of Thyrotropin receptor (Homo sapiens) (P16473 whole entry, looked up): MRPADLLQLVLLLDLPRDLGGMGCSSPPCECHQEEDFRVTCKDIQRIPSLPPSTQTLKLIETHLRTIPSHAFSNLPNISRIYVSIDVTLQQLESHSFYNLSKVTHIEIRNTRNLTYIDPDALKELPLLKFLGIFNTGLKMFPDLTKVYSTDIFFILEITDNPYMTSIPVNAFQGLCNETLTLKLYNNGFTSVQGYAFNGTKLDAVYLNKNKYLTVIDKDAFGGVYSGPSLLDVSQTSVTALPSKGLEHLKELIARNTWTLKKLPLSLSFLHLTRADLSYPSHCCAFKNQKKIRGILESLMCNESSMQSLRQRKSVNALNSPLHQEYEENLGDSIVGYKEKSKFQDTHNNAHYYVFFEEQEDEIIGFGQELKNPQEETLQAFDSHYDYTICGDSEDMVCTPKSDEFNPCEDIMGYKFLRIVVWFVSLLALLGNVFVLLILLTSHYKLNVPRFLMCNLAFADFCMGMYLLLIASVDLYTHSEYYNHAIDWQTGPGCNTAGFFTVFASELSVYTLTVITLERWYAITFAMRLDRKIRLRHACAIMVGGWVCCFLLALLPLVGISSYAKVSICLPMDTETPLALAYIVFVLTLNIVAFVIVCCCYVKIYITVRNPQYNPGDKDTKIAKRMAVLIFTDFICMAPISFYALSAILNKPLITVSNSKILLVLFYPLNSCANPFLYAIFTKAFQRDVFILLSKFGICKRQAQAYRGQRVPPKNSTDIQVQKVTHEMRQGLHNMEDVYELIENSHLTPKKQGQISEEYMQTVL
Chain of Estrogen receptor beta (Homo sapiens) (Q92731 whole entry, looked up): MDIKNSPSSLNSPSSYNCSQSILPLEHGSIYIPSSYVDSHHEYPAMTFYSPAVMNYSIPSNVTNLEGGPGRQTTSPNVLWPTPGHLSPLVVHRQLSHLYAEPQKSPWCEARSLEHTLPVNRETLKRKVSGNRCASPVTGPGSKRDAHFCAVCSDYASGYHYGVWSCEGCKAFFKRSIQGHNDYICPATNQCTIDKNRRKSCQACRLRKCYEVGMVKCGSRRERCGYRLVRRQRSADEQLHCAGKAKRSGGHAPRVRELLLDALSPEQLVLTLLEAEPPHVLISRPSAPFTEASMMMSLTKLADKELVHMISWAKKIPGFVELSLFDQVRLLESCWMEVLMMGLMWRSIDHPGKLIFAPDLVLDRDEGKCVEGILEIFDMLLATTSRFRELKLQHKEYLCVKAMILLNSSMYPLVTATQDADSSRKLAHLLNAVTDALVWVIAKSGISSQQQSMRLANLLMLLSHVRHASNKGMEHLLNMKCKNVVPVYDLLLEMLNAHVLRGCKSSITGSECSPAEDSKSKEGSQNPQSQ

As to `COCCCN1CCC(NC(=O)c2cc(Cl)c(N)c3c2OCC3)CC1`, the Potency result in [1], in test [2], in test [3], in test [4], in test [6] and in test [7] was “inactive” each time. For the same compound, the Potency entry in [8], in [9], in [10] and in [11] was “inactive” throughout. Besides, in test [5], the call was inactive.

In the case of `Cc1oc(-c2ccccc2)nc1CCOc1cccc2c1ccn2CCC(=O)O`, the Potency result in test [12], in [1], in test [2], in test [6], in test [13] and in [9] was “inactive” throughout. The Potency result in [15] and in test [11] was “inactive” each time. Also, the Potency in test [3] was 21.7 µM (active); in [4], 6.86 µM (active); in [14], 30.6 µM (active); in test [8], 10.9 µM (active). Further, in test [5], the call was inactive.

As for `O=[N+]([O-])c1cccc(S(=O)(=O)O)c1`, the Potency entry in test [1], in test [3], in [4], in test [6], in test [13] and in test [9] was “inactive” each time. Further, the compound was classed as inactive in [5]. Also, the Potency was 2.2 µM (active) in test [14], 62.1 µM (active) in [7] and 24.7 µM (active) in test [8].

For `C=CC(=O)OCCOCCOC(=O)C=C`, the Potency entry in test [2], in test [15], in [10] and in test [11] was “inactive” each time. The Potency in test [3] was 21.8 µM (active); in test [4], 27.4 µM (active); in test [6], 4.88 µM (active); in test [7] it was 61.4 µM (active); in [8] it was 24.4 µM (active). The compound was classed as inactive in test [5].

Take `CNCCCN1c2ccccc2CCc2ccccc21`: the Potency result in test [16], in [1], in test [2], in [17], in test [15] and in [10] was “inactive” each time. For the same compound, the result in test [5] was inactive. Besides, the values for the Potency in test [6], in test [8] and in test [9] were 5.96 µM (active), 23.7 µM (active) and 23.7 µM (active), respectively.

As for `C1CCCNCCC1`, the Potency result in test [12], in test [3], in test [4], in [6], in [13] and in test [14] was “inactive” throughout. The Potency entry in test [7], in [8], in test [9] and in [10] was “inactive” each time. In addition, in test [5], the call was inactive.

Take `O=C(O)c1nc(Cl)c(Cl)c(Cl)c1Cl`: the Potency result in test [12], in [1], in test [2], in test [3], in [4] and in test [7] was “inactive” throughout. In addition, the Potency entry in test [9], in test [10] and in [11] was “inactive” throughout. For the same compound, in test [5], the compound was classed as inactive.

As to `C=C(C)C(=O)OCCOCC`, the Potency entry in test [12], in test [3], in [4], in test [13], in test [7] and in [9] was “inactive” each time. Further, the Potency result in test [15], in [10] and in test [11] was “inactive” throughout. The call in [5] was inactive.

As for `COc1cc2nc(N3CCN(C(=O)C4COc5ccccc5O4)CC3)nc(N)c2cc1OC` (centres undefined), the Potency result in [12], in test [18], in test [1], in test [3], in [4] and in [13] was “inactive” throughout. Moreover, the Potency entry in [7], in test [8], in [9] and in [10] was “inactive” in each case. Moreover, the compound was called inactive in [5].

As to `COS(=O)(=O)C(F)(F)F`, the Potency result in test [12], in test [1], in test [2], in test [13], in test [14] and in [7] was “inactive” each time. Besides, the Potency entry in test [8], in test [9], in test [15] and in [11] was “inactive” in each case. Also, the compound was classed as inactive in [5]. Further, the Potency in test [6] was 14.3 µM (active).

Turning to `CCN(CC)c1ccc(C(=C2C=CC(=[N+](CC)CC)C=C2)c2cc(S(=O)(=O)O)ccc2S(=O)(=O)[O-])cc1`, the Potency in [19] was 7.5 µM (active); in test [1] it was 9.44 µM (active); in test [2], 11.9 µM (active); in [6], 2.66 µM (active); in [7] it was 26.6 µM (active). Further, in test [5], the compound was classed as inactive. Besides, the Potency entry in test [13], in [14], in test [17] and in test [9] was “inactive” each time.

On to `C[N+](C)(C)CCOC(=O)CCC(=O)OCC[N+](C)(C)C`, for which the Potency entry in test [16], in test [18], in [1], in test [2], in [3] and in [4] was “inactive” each time. For the same compound, the Potency result in [6], in test [13], in test [14], in test [7], in [8] and in test [9] was “inactive” each time. Moreover, the Potency entry in [15], in test [10] and in test [11] was “inactive” each time. The call in test [5] was inactive.

For `C=CC(=O)OCCOCCOCCOCCOC(=O)C=C`, the Potency result in test [1], in test [2], in test [9], in test [15] and in test [10] was “inactive” each time. Besides, the Potency in [3] was 27.4 µM (active) and 21.5 µM (active); in test [4] it was 19.4 µM (active) and 27.1 µM (active); in [6], 3.08 µM (active) and 6.06 µM (active); in test [7], 61.4 µM (active) and 54 µM (active). The call in [5] was inactive.

For the compound `Brc1c2ccccc2cc2ccccc12`, the Potency entry in test [12], in [1], in test [3], in test [4], in test [6] and in test [14] was “inactive” throughout. Also, the Potency entry in test [15] and in test [10] was “inactive” in each case. Further, the compound was called inactive in test [5]. Besides, in test [8], the Potency is 61.8 µM (active).
